Drawing on ChEMBL document CHEMBL4513216, “Probing the Open Global Health Chemical Diversity Library for Multistage-Active Starting Points for Next-Generation Antimalarials” (ACS Infect Dis, 2020), this text covers INHIBITION for 52 molecules.

The structures appear in SMILES notation. Screen size: about 69,000 compounds; about 8,600 (12%) showed an effect of 50% or more. The full list was thinned out, with strong results kept by preference.

This test relates to Plasmodium berghei. The experiment in a line: Screen against P. berghei liver stage (PbLuc), transformed with Luciferase, at 10uM. As to conditions: tested at 10 uM. It is filed as functional, HepG2.
As for `CN(C)C(C(=O)N1CCN(CCn2cccc2)CC1)c1cccc(F)c1` (configuration not stated), the INHIBITION is given as 44.7%.

With `COCCN(Cc1ccoc1)C(=O)c1c(F)cccc1F`, the INHIBITION is -6.42%.

For the molecule `Cc1nn(C)c(Cl)c1C1CCCN1C(=O)c1cnccn1` (configuration not stated), the INHIBITION is on record as 25.1%.

In the case of `COc1ccccc1CN(CC1CCCO1)C(=O)c1ccc(F)cn1` (configuration not stated), the INHIBITION was 5.23%.

For `CCCC(=O)Nc1cc2c(cc1OC)NC(=O)CC2c1ccc(CC)o1` (configuration not stated), the INHIBITION is on record as 49.6%.

As for `Cc1ccc2c(n1)N(CCN(C)C)CCN(C(=O)c1cccs1)C2`, the INHIBITION was determined as 74.2%.

For the molecule `O=C(Nc1cnn(-c2ccccc2Cl)c1)NC1CCC(O)CC1` (configuration not stated), the INHIBITION is recorded as -66.7%.

Take `Cc1cc(CN2CCC(CNS(=O)(=O)c3ccc(C)s3)CC2)c(C)o1`: the INHIBITION is given as 49.7%.

`CS(=O)(=O)NC[C@H]1OC[C@H]2CN(CCc3ccccc3)CC[C@H]21`: the INHIBITION is listed as 2.7%.

With `COCc1cc(CN(C)C(=O)CCC(=O)Nc2cc(C)ccc2F)n[nH]1`, the INHIBITION came out at 34.4%.

On to `CCc1cc(CNC(=O)c2cc(NC(=O)C(C)C)ccc2Cl)[nH]n1`, for which the INHIBITION was 21.2%.

`COc1ccccc1OCCc1nnc(NC(=O)C2CC23CCC3)s1` (configuration not stated): the INHIBITION was 31.97%.

On to `Fc1cnc(N2CCN3C[C@H](Oc4cccnc4)C[C@H]3C2)nc1`, for which the INHIBITION is recorded as 82.2%.

`CCn1c(SCC(N)=O)nnc1C(C)NC(=O)c1ccc(Cl)cc1` (configuration not stated): the INHIBITION was determined as 31.6%.

For the molecule `c1ccc2oc(C3CCN(Cc4ncon4)CC3)nc2c1`, the INHIBITION is reported as 15.2%.

As for `CC(C)CCn1ccc(NC(=O)N2CCCC2C(C)(C)O)n1` (configuration not stated), the INHIBITION is 29.9%.

For `N#CCCN(CCC#N)C(=O)c1cccc(N2CCNC2=O)c1`, the INHIBITION came to 46.1%.

Turning to `Cc1cc(C)n(C2CN(CC(=O)NC(C3CC3)C3CC3)C2)n1`, the INHIBITION was found to be 17.4%.

Take `COCC(=O)NC1CC2(CCN(CCN(C)C)CC2)c2ccccc21` (configuration not stated): the INHIBITION is 53.9%.

As for `Cc1cncc(C(=O)N2CCCC(O)(CN3CCCC3)C2)c1` (configuration not stated), the INHIBITION came to 4.13%.

For the molecule `CCN(Cc1ccoc1)C(=O)C1CN(C(=O)OC(C)(C)C)C1`, the INHIBITION came out at -26.7%.

Turning to `CO[C@@H]1CN(c2ccccc2)S(=O)(=O)[C@@]12CCN(S(C)(=O)=O)C2`, the INHIBITION is reported as 39.6%.

Consider `CC(C)Oc1ccc(Cl)c(C(=O)N2CCN(CCO)CC2)n1`, for which the INHIBITION is listed as 33.3%.

Consider `CC(C)c1nnsc1CNC(=O)C1CCN(C(C)C)CC1`, for which the INHIBITION was 5.94%.

With `O=C(CCc1cc2n(n1)CCCNC2)NCCCSC1CCCCC1`, the INHIBITION worked out at 40.3%.

Turning to `N#CC1(NC(=O)c2ccc(-c3nc(C4CC4)n[nH]3)cc2)CC1`, the INHIBITION is 8.38%.

Turning to `O=C(NCC1(COc2cnccn2)C[C@@H](O)[C@@H](O)C1)C1CCOCC1` (some centres not stated), the INHIBITION came out at -0.813%.

`Cc1noc(C)c1C(=O)NCC(c1cccc(F)c1)N(C)C` (configuration not stated): the INHIBITION is recorded as -20.19%.

For `c1cncc(COC[C@@H]2CCC[C@@]23CNCCO3)c1`, the INHIBITION is on record as 24%.

As to `N#Cc1cccnc1N1CCCC(CO)(Cc2ccc(F)cc2)C1` (configuration not stated), the INHIBITION turned out to be 85.5%.

Turning to `O=C1[C@H]2CN(S(=O)(=O)c3ccccc3)C[C@H]2CN1Cc1cccnc1`, the INHIBITION was found to be -29%.

Consider `O=C(O)c1ccnc(-c2ccnc(NCCc3ccc(F)cc3)n2)c1`, for which the INHIBITION turned out to be 8.74%.

`c1ccc2ncc(CC3CCNC3)cc2c1` (configuration not stated): the INHIBITION is reported as 35%.

As to `CN(C)CCO[C@@H]1CC[C@H]2[C@H]1OCCN2C(=O)c1ccncc1`, the INHIBITION is 29.3%.

On to `Cc1ccc(Cl)cc1C(=O)N1CCC2(CC1)c1ccccc1[C@@H](N)[C@@H]2O`, for which the INHIBITION amounted to 80.1%.

As to `CCn1ncc(Cn2cc(Cl)c(N)n2)c1C`, the INHIBITION is given as 51.5%.

On to `Cc1noc([C@@]23CCO[C@@H]2CCN(C(=O)c2cc(C)[nH]c2C)C3)n1`, for which the INHIBITION came out at 24.9%.

With `CC(NC(=O)NC1CCN(Cc2ccncc2)CC1)c1cccc(F)c1` (configuration not stated), the INHIBITION is 13%.

For `COc1cc(N2CCC3(CCN(Cc4cccnc4)C3=O)C2)ncn1` (configuration not stated), the INHIBITION is listed as 91%.

With `CS(=O)(=O)N1CCCC(Cc2cnc(Br)cn2)CC1` (configuration not stated), the INHIBITION is 37.8%.

As to `CC[C@@]1(O)CCN(Cc2cc(C3CCCCC3)no2)C[C@H]1O`, the INHIBITION was 56.6%.

For `COc1ccc(CN2CCc3c(nc(-c4ccccn4)[nH]c3=O)C2)cc1`, the INHIBITION was -11.7%.

On to `CN1CCCC(c2cncc(-c3cccc(C(F)(F)F)c3)n2)C1` (configuration not stated), for which the INHIBITION came out at 66.6%.

Consider `CN(c1ccc(C(=O)NCCCN2CCOCC2)c(Cl)c1)S(C)(=O)=O`, for which the INHIBITION is recorded as 46.8%.

Take `CCn1cc(CN2CCCN(C(=O)c3ccccc3C)CC2)cn1`: the INHIBITION was found to be -57.4%.

Consider `O=C(NCC1CC1)C1CN(Cc2cccs2)Cc2ccnn2C1` (configuration not stated), for which the INHIBITION is listed as -19.1%.

As to `FC(F)(F)c1ccc(CNC[C@H]2COCc3nc4cccnc4n32)cc1`, the INHIBITION came out at 39.3%.

Take `CN(Cc1ccncc1)C(=O)NC1CCCN(c2ncccn2)C1` (configuration not stated): the INHIBITION was found to be 36.1%.

On to `O=C(NCCn1ccc(-c2ccccn2)n1)C1CC1`, for which the INHIBITION is recorded as -30%.

For the molecule `O=C(c1ccoc1)N1CCN(Cc2ccccc2F)CC1`, the INHIBITION stood at 18.3%.

Turning to `COC(=O)CN1CC2(CCNCC2)COc2ccccc2S1(=O)=O`, the INHIBITION was 27.6%.

`COc1nn(C)c2c1CCCN(C(=O)c1cccc(C)n1)C2`: the INHIBITION turned out to be 31.2%.
